Laboratory results published in the supplement of paper PMC11732987, “Enantioselective OTUD7B fragment discovery through chemoproteomics screening and high-throughput optimisation” (Communications Chemistry, 2025).

How the values were obtained:
Assay in all cases: log2 ratio of Biotin-Ahx-Ub-VS probe labelling (fragment/DMSO); higher = less target engagement (more negative = stronger competition), active = hit call of the paper (q ≤ 0.05, log2 ratio ≤ -1)
Details in all cases: compound concentration: 200 uM; treatment time: 3 h
USP34 = USP34 (UniProt Q70CQ2)
Sequence of USP34 (Q70CQ2 whole entry, the tested form may be a part): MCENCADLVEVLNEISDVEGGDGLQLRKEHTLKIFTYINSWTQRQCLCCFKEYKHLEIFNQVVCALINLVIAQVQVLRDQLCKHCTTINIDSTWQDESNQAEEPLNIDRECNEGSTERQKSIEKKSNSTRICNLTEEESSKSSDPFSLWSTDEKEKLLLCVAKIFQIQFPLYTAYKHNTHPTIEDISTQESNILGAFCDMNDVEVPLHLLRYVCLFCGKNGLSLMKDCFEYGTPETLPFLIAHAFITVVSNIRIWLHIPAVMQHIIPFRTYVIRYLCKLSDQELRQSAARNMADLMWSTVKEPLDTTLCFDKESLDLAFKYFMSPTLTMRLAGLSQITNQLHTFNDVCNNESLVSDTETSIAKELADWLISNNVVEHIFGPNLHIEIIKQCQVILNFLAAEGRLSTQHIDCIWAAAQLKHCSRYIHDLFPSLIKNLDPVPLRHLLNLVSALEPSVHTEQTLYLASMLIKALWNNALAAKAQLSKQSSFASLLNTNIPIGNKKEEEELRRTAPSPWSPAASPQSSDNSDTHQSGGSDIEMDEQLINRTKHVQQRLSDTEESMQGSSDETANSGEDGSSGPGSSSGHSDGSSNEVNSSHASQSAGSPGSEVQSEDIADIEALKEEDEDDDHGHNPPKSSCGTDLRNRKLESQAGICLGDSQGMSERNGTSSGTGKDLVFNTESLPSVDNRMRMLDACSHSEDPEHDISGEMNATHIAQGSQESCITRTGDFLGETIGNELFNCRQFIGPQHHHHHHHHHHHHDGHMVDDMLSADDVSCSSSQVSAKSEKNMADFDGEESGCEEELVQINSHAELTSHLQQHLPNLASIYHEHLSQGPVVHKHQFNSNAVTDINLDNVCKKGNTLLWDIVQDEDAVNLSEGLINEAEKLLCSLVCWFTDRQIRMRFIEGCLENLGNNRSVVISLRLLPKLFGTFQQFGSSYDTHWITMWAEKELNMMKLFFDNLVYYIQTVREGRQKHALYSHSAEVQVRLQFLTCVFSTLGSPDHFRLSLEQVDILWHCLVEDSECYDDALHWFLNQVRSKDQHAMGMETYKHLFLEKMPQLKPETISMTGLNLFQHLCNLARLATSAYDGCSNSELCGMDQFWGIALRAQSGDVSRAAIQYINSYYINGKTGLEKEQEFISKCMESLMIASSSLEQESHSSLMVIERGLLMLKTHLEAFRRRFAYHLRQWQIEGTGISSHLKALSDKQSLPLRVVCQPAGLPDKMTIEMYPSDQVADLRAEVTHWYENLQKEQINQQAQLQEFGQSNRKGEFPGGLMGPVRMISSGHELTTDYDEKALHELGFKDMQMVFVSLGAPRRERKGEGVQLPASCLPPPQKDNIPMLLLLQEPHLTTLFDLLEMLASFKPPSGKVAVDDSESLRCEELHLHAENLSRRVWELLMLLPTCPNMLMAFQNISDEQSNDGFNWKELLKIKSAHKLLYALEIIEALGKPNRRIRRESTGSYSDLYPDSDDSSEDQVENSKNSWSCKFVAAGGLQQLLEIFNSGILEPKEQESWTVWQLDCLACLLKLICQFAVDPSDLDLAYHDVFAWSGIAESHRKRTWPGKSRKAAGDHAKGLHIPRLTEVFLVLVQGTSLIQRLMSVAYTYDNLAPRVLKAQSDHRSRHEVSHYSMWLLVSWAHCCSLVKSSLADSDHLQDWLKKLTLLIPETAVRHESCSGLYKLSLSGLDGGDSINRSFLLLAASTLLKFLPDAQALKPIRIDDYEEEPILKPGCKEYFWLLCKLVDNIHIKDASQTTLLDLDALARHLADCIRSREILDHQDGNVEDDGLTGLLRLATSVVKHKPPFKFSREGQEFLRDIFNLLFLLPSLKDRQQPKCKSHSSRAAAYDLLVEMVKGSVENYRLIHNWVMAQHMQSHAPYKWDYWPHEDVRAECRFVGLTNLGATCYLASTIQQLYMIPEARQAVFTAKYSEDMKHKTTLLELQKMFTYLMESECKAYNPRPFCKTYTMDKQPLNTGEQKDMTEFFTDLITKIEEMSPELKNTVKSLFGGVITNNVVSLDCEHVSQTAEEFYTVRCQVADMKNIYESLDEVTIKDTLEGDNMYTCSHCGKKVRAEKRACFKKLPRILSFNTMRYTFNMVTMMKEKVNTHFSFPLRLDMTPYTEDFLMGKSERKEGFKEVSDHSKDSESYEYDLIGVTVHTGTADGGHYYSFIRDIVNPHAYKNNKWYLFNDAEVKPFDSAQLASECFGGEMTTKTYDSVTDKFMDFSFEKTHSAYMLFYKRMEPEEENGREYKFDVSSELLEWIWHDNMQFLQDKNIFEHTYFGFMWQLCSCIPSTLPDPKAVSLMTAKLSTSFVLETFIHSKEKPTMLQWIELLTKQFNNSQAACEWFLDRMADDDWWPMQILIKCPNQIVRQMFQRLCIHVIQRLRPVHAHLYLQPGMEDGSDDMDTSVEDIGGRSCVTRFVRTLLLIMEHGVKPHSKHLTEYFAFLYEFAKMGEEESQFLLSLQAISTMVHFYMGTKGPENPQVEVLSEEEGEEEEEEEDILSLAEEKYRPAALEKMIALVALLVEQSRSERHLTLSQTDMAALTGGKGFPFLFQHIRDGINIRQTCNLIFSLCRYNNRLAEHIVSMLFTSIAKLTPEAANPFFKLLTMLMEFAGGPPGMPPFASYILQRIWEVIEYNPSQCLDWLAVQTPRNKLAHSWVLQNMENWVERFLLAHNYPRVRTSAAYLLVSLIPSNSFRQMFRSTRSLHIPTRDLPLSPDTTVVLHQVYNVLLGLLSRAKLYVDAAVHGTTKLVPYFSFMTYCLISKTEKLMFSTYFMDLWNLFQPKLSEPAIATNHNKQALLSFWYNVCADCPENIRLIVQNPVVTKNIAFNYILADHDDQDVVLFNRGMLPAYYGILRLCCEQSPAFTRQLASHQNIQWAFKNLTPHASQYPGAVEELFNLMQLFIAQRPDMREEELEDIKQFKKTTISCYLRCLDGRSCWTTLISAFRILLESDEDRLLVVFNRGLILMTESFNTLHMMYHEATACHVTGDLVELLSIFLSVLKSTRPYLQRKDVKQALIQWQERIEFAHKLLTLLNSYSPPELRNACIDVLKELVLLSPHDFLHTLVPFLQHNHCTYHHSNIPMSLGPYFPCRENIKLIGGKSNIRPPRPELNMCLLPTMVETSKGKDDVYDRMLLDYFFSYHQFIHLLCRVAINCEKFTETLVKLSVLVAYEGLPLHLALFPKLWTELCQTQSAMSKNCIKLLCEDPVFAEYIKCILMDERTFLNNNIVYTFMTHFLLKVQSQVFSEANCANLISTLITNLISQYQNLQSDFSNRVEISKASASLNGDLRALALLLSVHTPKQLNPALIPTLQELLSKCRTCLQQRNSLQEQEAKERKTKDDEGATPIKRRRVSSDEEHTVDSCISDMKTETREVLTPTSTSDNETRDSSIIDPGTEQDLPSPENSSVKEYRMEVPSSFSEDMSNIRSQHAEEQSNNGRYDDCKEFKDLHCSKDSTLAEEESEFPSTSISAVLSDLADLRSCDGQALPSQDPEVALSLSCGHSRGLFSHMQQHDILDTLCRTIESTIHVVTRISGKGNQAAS
Procedure, shortened: (§1)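 HEK293T lysate (495 µg per sample, in Tris/CHAPS/IGEPAL buffer with protease inhibitors) was exposed in triplicate for 3 h to fragment at 200 µM or to vehicle, then to Biotin-Ahx-Ub-VS at 0.5 µM final for 1 h. Labelled DUBs were enriched on NeutrAvidin, digested with LysC and trypsin, and analysed by diaPASEF LC-MS/MS. Spectronaut label-free quantities were normalised to the global median, and values are average log2 ratios of fragment over vehicle from an unpaired t-test. Only proteins with ≥2 unique peptides were used.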

USP36 = molecular target: T1, USP36 (UniProt Q9P275)
T1 sequence (whole entry): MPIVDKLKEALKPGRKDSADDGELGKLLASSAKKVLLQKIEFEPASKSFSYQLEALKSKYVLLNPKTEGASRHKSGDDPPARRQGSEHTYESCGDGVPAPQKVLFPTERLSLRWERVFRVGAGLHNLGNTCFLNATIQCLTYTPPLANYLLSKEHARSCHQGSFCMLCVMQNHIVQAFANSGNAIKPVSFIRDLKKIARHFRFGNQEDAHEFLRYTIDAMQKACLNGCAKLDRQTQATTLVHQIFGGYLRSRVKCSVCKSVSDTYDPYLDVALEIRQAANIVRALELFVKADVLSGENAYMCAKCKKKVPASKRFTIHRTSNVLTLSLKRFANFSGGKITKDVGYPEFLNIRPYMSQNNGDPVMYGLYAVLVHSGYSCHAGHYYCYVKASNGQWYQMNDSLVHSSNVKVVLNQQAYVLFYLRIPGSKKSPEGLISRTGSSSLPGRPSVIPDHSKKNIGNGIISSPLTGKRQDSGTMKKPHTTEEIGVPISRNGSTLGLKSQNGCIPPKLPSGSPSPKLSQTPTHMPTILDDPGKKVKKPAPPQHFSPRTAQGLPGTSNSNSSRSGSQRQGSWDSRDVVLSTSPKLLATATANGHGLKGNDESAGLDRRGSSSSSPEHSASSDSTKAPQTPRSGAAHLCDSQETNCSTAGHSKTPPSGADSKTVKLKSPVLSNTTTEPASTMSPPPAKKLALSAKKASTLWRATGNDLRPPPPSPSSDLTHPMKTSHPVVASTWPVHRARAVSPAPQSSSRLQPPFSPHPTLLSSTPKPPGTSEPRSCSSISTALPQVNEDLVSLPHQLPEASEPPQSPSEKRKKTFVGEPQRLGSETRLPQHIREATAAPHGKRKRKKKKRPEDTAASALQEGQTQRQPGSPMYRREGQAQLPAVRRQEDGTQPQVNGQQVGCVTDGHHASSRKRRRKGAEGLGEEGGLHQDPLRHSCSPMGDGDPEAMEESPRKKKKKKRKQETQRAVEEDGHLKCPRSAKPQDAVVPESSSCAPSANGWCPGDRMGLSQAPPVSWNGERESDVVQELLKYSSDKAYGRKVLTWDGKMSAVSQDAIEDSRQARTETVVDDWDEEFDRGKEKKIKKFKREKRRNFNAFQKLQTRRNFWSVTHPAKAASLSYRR
Procedure, shortened: as §1

USP38 = molecular target: T2, USP38 (UniProt Q8NB14)
T2 sequence (whole entry): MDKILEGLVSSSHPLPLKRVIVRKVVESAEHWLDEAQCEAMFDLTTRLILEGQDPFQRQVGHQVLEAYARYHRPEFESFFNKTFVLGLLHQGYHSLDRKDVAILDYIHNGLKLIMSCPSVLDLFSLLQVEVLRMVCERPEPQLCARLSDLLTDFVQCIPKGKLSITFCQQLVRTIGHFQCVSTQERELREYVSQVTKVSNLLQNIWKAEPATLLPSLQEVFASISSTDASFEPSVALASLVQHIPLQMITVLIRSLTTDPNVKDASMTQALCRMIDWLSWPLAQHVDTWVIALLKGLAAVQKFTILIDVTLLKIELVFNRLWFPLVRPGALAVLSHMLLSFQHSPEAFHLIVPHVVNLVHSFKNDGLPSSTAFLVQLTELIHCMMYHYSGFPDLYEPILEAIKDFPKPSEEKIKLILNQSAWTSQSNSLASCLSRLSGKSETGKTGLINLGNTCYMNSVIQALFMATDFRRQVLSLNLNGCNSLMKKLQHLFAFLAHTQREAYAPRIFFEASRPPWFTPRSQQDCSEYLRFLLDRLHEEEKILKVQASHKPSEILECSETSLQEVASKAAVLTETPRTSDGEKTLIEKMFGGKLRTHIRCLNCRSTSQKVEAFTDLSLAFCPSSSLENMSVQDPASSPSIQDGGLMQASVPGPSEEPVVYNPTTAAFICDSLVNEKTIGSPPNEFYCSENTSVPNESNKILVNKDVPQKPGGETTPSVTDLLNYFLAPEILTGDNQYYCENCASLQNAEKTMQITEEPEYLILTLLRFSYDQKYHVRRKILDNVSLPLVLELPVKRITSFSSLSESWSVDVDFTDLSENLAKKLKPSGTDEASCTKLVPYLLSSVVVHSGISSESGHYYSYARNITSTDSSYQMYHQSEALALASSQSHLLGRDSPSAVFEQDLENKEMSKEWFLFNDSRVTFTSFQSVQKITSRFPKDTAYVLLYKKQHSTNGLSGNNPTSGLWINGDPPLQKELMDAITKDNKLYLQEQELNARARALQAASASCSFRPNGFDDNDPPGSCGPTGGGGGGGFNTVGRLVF
Procedure, shortened: as §1

USP39 = molecular target: T3, USP39 (UniProt Q53GS9)
T3 sequence (whole entry): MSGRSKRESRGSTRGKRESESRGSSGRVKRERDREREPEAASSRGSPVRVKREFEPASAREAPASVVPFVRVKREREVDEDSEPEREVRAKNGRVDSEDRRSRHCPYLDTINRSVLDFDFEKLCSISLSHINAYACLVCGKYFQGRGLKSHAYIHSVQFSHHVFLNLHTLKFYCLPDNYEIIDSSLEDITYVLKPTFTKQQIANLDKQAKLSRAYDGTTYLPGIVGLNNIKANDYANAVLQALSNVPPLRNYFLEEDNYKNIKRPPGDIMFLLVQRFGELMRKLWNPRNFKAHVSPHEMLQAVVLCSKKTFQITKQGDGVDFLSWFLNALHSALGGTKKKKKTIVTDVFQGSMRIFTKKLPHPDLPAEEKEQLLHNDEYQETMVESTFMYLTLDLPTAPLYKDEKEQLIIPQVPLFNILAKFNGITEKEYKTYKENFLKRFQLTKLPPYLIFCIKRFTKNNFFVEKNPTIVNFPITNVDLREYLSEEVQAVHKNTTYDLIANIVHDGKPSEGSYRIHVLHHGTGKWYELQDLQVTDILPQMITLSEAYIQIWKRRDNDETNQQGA
Procedure, shortened: as §1

USP4 = molecular target: T4, USP4 (UniProt Q13107)
T4 sequence (whole entry): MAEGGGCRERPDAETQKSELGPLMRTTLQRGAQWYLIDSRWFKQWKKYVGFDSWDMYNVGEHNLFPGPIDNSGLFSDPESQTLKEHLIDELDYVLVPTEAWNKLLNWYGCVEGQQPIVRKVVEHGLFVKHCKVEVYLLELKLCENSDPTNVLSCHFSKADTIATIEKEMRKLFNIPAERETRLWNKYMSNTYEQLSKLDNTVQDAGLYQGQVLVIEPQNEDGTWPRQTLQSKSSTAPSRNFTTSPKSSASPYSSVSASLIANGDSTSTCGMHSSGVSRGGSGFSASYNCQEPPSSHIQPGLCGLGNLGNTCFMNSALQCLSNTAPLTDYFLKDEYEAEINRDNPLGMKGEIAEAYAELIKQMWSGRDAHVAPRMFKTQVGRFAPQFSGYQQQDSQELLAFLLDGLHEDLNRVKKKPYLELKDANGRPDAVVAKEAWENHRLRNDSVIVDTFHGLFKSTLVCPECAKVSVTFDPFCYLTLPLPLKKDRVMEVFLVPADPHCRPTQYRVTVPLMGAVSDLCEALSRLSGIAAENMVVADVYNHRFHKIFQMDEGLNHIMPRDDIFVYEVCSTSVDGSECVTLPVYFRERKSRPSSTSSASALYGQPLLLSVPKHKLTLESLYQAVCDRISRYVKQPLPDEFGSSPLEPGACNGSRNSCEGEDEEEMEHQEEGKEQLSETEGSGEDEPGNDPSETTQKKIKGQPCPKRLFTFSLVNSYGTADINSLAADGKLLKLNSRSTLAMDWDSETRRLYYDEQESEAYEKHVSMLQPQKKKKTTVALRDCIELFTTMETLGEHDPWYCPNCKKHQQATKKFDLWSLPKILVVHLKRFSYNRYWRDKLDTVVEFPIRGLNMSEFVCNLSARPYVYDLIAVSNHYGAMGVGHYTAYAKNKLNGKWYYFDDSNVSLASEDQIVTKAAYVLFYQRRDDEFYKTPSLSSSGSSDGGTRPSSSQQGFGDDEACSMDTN
Procedure, shortened: as §1

Measured: log2 ratio of Biotin-Ahx-Ub-VS probe labelling

O=C(CCl)N1CCC(c2ccn[nH]2)C1 (stereo not given)
inactive: USP34 0.0363 | USP36 -0.353 | USP38 -0.148 | USP39 0.00596 | USP4 -0.113
